This passage reports activity change results from PubChem BioAssay AID1159554 (Broad Institute, 2015).

Where “and” joins values, the source holds several entries; their conditions need not be identical. Equal values may be shown once. The whole screen tested about 94,000 compounds, of which about 2,100 (2.2%) were called active. Cut-off read from the data, not from the text of the source: active = activity change below about -80%; inconclusive = no clear call, values can overlap the other calls; inactive = above that. The sample as a whole holds a higher share of actives than the screen did. Where a structure was tested more than once in an assay, its records may differ in their call.

The assay in a line: P. falciparum Dd2 growth inhibitors, primary screen, SYBR Green fluorescence, single dose replicates (AID 1159554). To be noted: 72 h, at 10 µM, stronger effect = lower value.
On to `O=C1CN(S(=O)(=O)c2ccccc2)C[C@H]2[C@H](c3ccc(C4=CCCC4)cc3)[C@@H](CO)N12`, for which the activity change is 5.25% (inactive).

Regarding `Cc1ccc(S(=O)(=O)Nc2ccc3c(c2)C(=O)N([C@@H](C)CO)C[C@@H](C)[C@H](CN(C)Cc2ccc(Cl)c(Cl)c2)OCCCC[C@@H](C)O3)cc1`, the activity change was -43.2% (inactive).

On to `Cc1ccccc1S(=O)(=O)N1CC(=O)N2[C@H](CO)[C@@H](c3ccc(C#Cc4ccccc4)cc3)[C@H]2C1`, for which the activity change is -22.9% (inactive).

`COc1ccc(NC(=O)N(C)C[C@H]2Oc3cc(C#CCN(C)C)ccc3S(=O)(=O)N([C@@H](C)CO)C[C@@H]2C)cc1`: the activity change is 7.25% (inactive).

As to `CCCC#Cc1ccc([C@H]2[C@H]3CN(C(=O)Nc4cccc(F)c4)CC(=O)N3[C@H]2CO)cc1`, the activity change was -4.18% (inactive).

For `C[C@@H]1CCCCO[C@@H](CN(C)Cc2ccc(Cl)c(Cl)c2)[C@H](C)CN([C@H](C)CO)C(=O)c2cc(NC(=O)Nc3ccc(F)cc3)ccc2O1`, the activity change is -83% (active).

For `C[C@@H]1CCCCO[C@H](CN(C)C(=O)Nc2ccc(C(F)(F)F)cc2)[C@@H](C)CN([C@@H](C)CO)C(=O)c2cc(NC(=O)Nc3cccc4ccccc34)ccc2O1`, the activity change is -88.3% (active).

`CO[C@H]1CN(C)C(=O)c2ccc(NC(C)=O)cc2OC[C@@H](C)N(C(=O)c2ccccn2)C[C@@H]1C`: the activity change was 13.4% (inactive).

As for `Cc1ccc(S(=O)(=O)N2C[C@@H](O)COC[C@@H]3O[C@H](CC(=O)NCCCN(C)C)CC[C@H]32)cc1`, the activity change is -1.46% (inactive).

On to `COc1ccc(NC(=O)N[C@@H]2CC[C@H](CCn3cc(-c4ccc(OC)cc4)nn3)O[C@@H]2CO)cc1`, for which the activity change was -56.9% (inactive).

As to `CO[C@H](CN(C)C(=O)c1cnccn1)[C@@H](C)CN([C@@H](C)CO)S(=O)(=O)c1ccc(C)cc1`, the activity change was 25.3% (inactive).

On to `C[C@@H]1CN([C@@H](C)CO)C(=O)c2cc(NC(=O)Nc3ccc(C(F)(F)F)cc3)ccc2O[C@@H](C)CCCCO[C@@H]1CN(C)C(=O)Nc1cccc2ccccc12`, for which the activity change is -85.5% (active).

In the case of `CNC(=O)C[C@@H]1CC[C@@H]2[C@@H](COc3ccc(NC(=O)c4ccc5c(c4)OCO5)cc3C(=O)N2C)O1`, the activity change was -13.2% (inactive).

As to `COc1ccc2c3c(n(C)c2c1)[C@H](CO)N(C(=O)CC1CC1)CC31CCN(Cc2nccs2)CC1`, the activity change was -91.8% (active).

Take `C[C@@H]1CN([C@@H](C)CO)C(=O)c2c(c3ccccc3n2C)-c2ccccc2CO[C@@H]1CN(C)S(=O)(=O)c1cccs1`: the activity change is -57.7% (inactive).

With `COc1ccc2c3c(n(C)c2c1)[C@H](CO)NCC31CN(Cc2cc(F)ccc2F)C1`, the activity change is 23% (inactive).

As to `Cc1noc(C)c1S(=O)(=O)Nc1ccc2c(c1)C(=O)N([C@@H](C)CO)C[C@@H](C)[C@@H](CN(C)S(=O)(=O)c1ccccc1)OCCCC[C@H](C)O2`, the activity change is -22.9% (inactive).

On to `O=C(CC1CC1)N[C@@H]1C[C@@H]2O[C@H](CO)CC[C@@H]2O[C@@H]1CCc1ccc(C#Cc2ccccc2)cc1`, for which the activity change was -36.1% (inactive).

Regarding `O=C(C[C@@H]1CC[C@@H]2[C@H](COC[C@H](O)CN2S(=O)(=O)c2ccccc2F)O1)NCc1ccccc1F`, the activity change was 0.606% (inactive).

Regarding `CCCNC(=O)N1[C@H](CO)[C@H]2c3ccccc3N(C(=O)Nc3cccc(Cl)c3)C[C@H]21`, the activity change is 6.16% (inactive).

Take `C[C@@H]1CCCCO[C@H](CN(C)S(=O)(=O)c2cccs2)[C@@H](C)CN([C@@H](C)CO)C(=O)c2cc(NC(=O)NC3CCCCC3)ccc2O1`: the activity change was -76% (inactive).

With `O=C(C[C@@H]1C=C[C@H](NC(=O)Nc2ccccc2F)[C@@H](CO)O1)NCc1ccccc1`, the activity change was -0.106% (inactive).

As to `COc1ccc(NC(=O)Nc2ccc3c(c2)C(=O)N([C@H](C)CO)C[C@H](C)[C@@H](CN(C)S(=O)(=O)c2ccc(OC)cc2)OCCCC[C@H](C)O3)cc1`, the activity change was 0.392% (inactive).

In the case of `COc1ccc2c3c([nH]c2c1)[C@H](CO)N(Cc1cccc(F)c1)CC31CCN(CC2CC2)CC1`, the activity change is -83.2% (active).

Take `CCC(=O)N1CC2(C1)CN(Cc1cc(F)ccc1F)[C@@H](CO)c1[nH]c3cc(OC)ccc3c12`: the activity change was -89.9% (active).

For `COc1cccc(C#Cc2ccc3c(c2)[C@H]2[C@H](CCN2C(=O)CC2CC2)[C@H](CO)N3)c1`, the activity change is -67.1% (inactive).

On to `CC(C)(C)[S@](=O)N1Cc2cc(C(=O)N[C@@H]3CCN(Cc4ccccc4)C3)nc(-c3cccc(-c4ccncc4)c3)c2[C@@H]1CCO`, for which the activity change is -81.2% (active).

`CC(=O)N(C)C[C@H]1Oc2cc(C#Cc3ccccc3F)ccc2S(=O)(=O)N([C@@H](C)CO)C[C@H]1C`: the activity change is -22.1% (inactive).

On to `COCCNC(=O)[C@H]1[C@H](CO)[C@H]2Cn3c(ccc(-c4ccccc4F)c3=O)[C@H]2N1C(=O)C1CCC1`, for which the activity change was -8.98% (inactive).

In the case of `COc1cccc(-c2ccc3n(c2=O)C[C@H]2[C@H](CO)[C@@H](C(=O)NC4CCCC4)[C@@H]3N2C)c1`, the activity change was 2.57% (inactive).

On to `COc1cccc(C#Cc2cnc3c(c2)C(=O)N([C@H](C)CO)C[C@@H](C)[C@@H](CN(C)C(=O)C2CCC2)O3)c1`, for which the activity change is -84.4% (active).

Regarding `COc1ccc2c3c(n(C)c2c1)[C@@H](CO)N(C(=O)NC1CCCC1)CC31CCN(C(C)=O)CC1`, the activity change was -2.48% (inactive).

Turning to `c1ccc(-c2ccc(C3[C@@H]4CN(Cc5cccnc5)C[C@H]3N4)cc2)cc1` (some centres undefined), the activity change was -91.7% (active) and -72.1% (inactive).

`C[C@@H]1CN([C@H](C)CO)C(=O)Cc2cc(NC(=O)Nc3ccccc3)ccc2O[C@H]1CN(C)Cc1ccc(Cl)c(Cl)c1`: the activity change is -5.47% (inactive).

`Cc1noc(C)c1S(=O)(=O)N(C)C[C@@H]1OCCCC[C@@H](C)Oc2ccc(NS(=O)(=O)c3ccccc3)cc2C(=O)N([C@H](C)CO)C[C@@H]1C`: the activity change is -10.1% (inactive).

With `COc1cccc(-c2ccc([C@@H]3[C@@H](CO)N(C(=O)c4ccccn4)[C@H]3C#N)cc2)c1`, the activity change was -11.6% (inactive).

Turning to `C[C@@H]1CN([C@H](C)CO)C(=O)c2c(c3ccccc3n2C)-c2ccccc2CO[C@H]1CN(C)S(=O)(=O)c1ccccc1F`, the activity change was -58.8% (inactive).

Regarding `O=C(C[C@@H]1C=C[C@@H](NS(=O)(=O)c2ccccc2)[C@@H](CO)O1)NCc1ccccc1F`, the activity change is 8.12% (inactive).

Take `CCCNC(=O)C[C@@H]1CC[C@H]2[C@@H](COc3ccc(NC(=O)C4CCCC4)cc3C(=O)N2C)O1`: the activity change is 5.93% (inactive).

On to `COc1ccc2c3c([nH]c2c1)[C@@H](CO)N(C(=O)NC(C)C)CC31CN(C(=O)C2CCCC2)C1`, for which the activity change is 12.7% (inactive).

`CCC(=O)N1CCC2(CC1)CN(Cc1cccc(OC)c1)[C@@H](CO)c1[nH]c3cc(OC)ccc3c12`: the activity change was -89.5% (active).

`Cc1ccc(S(=O)(=O)Nc2ccc3c(c2)C(=O)N([C@@H](C)CO)C[C@@H](C)[C@H](CN(C)C(=O)Nc2cccc4ccccc24)OCCCC[C@H](C)O3)cc1`: the activity change is -81.5% (active).

For the compound `C[C@@H]1CN([C@@H](C)CO)C(=O)c2cc(/C=C/c3ccccc3)cnc2O[C@H]1CN(C)C(=O)C1CCC1`, the activity change was -56.3% (inactive).

Take `CCC(=O)Nc1ccc2c(c1)C(=O)N(C)C[C@H](OC)[C@H](C)CN(C(=O)c1ccccn1)[C@@H](C)CO2`: the activity change was 15.8% (inactive).

As to `CC(C)NC(=O)Nc1ccc2c(c1)C(=O)N([C@H](C)CO)C[C@H](C)[C@@H](CN(C)CC1CCCCC1)OCCCC[C@@H](C)O2`, the activity change is -13.3% (inactive).

Turning to `COCC(=O)Nc1ccc2c(c1)OC[C@H](C)N(C(=O)c1cnccn1)C[C@@H](C)[C@@H](OC)CN(C)C2=O`, the activity change is -61.6% (inactive).

As to `C/C=C/c1cnc2c(c1)C(=O)N([C@@H](C)CO)C[C@H](C)[C@H](CN(C)C(=O)CN1CCOCC1)O2`, the activity change was -2.24% (inactive).

`C[C@H](CO)N1C[C@H](C)[C@H](CN(C)Cc2ccc(C(=O)Nc3ccccc3N)cc2)Oc2ccc(NS(C)(=O)=O)cc2C1=O`: the activity change was -28.4% (inactive).

As for `COc1ccc(S(=O)(=O)Nc2ccc3c(c2)CC(=O)N([C@@H](C)CO)C[C@@H](C)[C@@H](CN(C)Cc2ccc(C(=O)Nc4ccccc4N)cc2)O3)cc1`, the activity change is -80.3% (active).

For the compound `O=C(C[C@@H]1CC[C@@H]2[C@H](COC[C@@H](O)CN2C(=O)c2ccccc2F)O1)N1CCOCC1`, the activity change was 11.8% (inactive).

As for `O=C(C1CCCCC1)N1[C@H](CO)[C@@H](c2ccccc2)C12CN(Cc1cccc(Cl)c1)C2`, the activity change is -90.7% (active).

For `COc1ccc2c3c([nH]c2c1)[C@@H](CO)N(C(=O)CN1CCOCC1)CC31CCN(C)CC1`, the activity change is 27% (inactive).

For `COc1ccc2c3c([nH]c2c1)[C@@H](CO)N(C(=O)Cc1ccccc1)CC31CCN(C)CC1`, the activity change is -55.8% (inactive).

For the compound `C[C@@H]1CN([C@@H](C)CO)C(=O)c2c(c3ccccc3n2C)-c2ccccc2CO[C@@H]1CN(C)S(=O)(=O)c1ccc(F)cc1`, the activity change is -60.8% (inactive).

Turning to `CCc1sc(N2[C@@H](C#N)[C@@H](c3ccccc3-c3ccccc3)[C@@H]2CO)nc1C`, the activity change was -83.4% (active).

As to `COCCNC(=O)C[C@@H]1C[C@@H]2c3cc(NS(=O)(=O)c4ccccc4)ccc3O[C@@H]2[C@H](CO)O1`, the activity change is 18.7% (inactive).

As for `O=C(C1CCC1)N1CC[C@@H]2[C@H]1c1cc(C#Cc3ccc(F)cc3)ccc1N[C@@H]2CO`, the activity change was -70.8% (inactive).

In the case of `COc1ccc(S(=O)(=O)N(C)C[C@@H]2Oc3c(NC(=O)NC(C)C)cccc3C(=O)N([C@@H](C)CO)C[C@@H]2C)cc1`, the activity change was -6.46% (inactive).

As for `C[C@@H]1CCCCO[C@H](CN(C)CC2CCCCC2)[C@H](C)CN([C@H](C)CO)C(=O)c2cc(NC(=O)Nc3ccc(F)cc3)ccc2O1`, the activity change is -79.8% (inactive).
